Reference: PubChem BioAssay (NCI)
Compounds without any hit were thinned out: in the full panel of roughly 79,000, 15% have a hit. A number with no mark means an inactive call. Activity calls are given as the source filed them. No stated cut-off is given here; in the data, active means growth inhibition above about 70%; inactive means the rest.

Key:
[1] = NCI Yeast Anticancer Drug Screen. Data for the rad50 strain (AID 155);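 further: 0% = growth of vehicle-only cultures of the same strain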; conditions: S. cerevisiae rad50 strain growth inhibition; at 50.0 µM; hits give high values
Procedure, shortened: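 Compounds were tested on a yeast strain with an engineered DNA damage repair alteration; the reported value is growth inhibition normalised to vehicle treatment.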

[2] = NCI Yeast Anticancer Drug Screen. Data for the mec2-1 strain (AID 157); conditions: S. cerevisiae mec2-1 strain, at 50.0 µM, hits give high values
Procedure, shortened: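 Mutant yeast (mec2-1) grown with compound; growth inhibition relative to vehicle control reported.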

[3] = NCI Yeast Anticancer Drug Screen. Data for the sgs1 mgt1 strain (AID 161);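 further: 0% = growth of cultures given vehicle only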; conditions: S. cerevisiae sgs1 mgt1 strain, at 50.0 µM, hits give high values
Procedure, shortened: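 Growth of a repair-deficient yeast mutant was monitored after compound treatment and expressed as inhibition relative to vehicle-treated cultures.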

[4] = NCI Yeast Anticancer Drug Screen. Data for the cln2 rad14 strain (AID 165);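 further: 0% = growth equal to vehicle treated cultures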; conditions: S. cerevisiae cln2 rad14 strain, at 50.0 µM, hits give high values
Procedure, shortened: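 Readout is yeast growth inhibition versus vehicle-treated controls, using a strain with cln2 and rad14 alterations exposed to compound.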

[5] = NCI Yeast Anticancer Drug Screen. Data for the bub3 strain (AID 167); conditions: S. cerevisiae bub3 mutant strain, at 50.0 µM, hits give high values
Procedure, shortened: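 Growth of a checkpoint-deficient yeast mutant is measured after compound exposure. Values represent inhibition relative to vehicle.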

[6] = NCI Yeast Anticancer Drug Screen. Data for the mlh1 rad18 strain (AID 175); conditions: S. cerevisiae mlh1 rad18 strain growth inhibition; at 50.0 µM; hits give high values
Procedure, shortened: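 Genetically defined yeast (DNA repair-deficient) exposed to compounds; growth inhibition determined relative to vehicle.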

| Compound | growth inhibition [1] [%] | growth inhibition [2] [%] | growth inhibition [3] | growth inhibition [4] [%] | growth inhibition [5] | growth inhibition [6] [%] |
| --- | --- | --- | --- | --- | --- | --- |
| C=C(c1ccccc1)c1cccc2ccccc12 | -2.45 | 3.45 | -4.9% | 19.9 | -11.7% | 6.55 |
| CC1(C(Cl)(Cl)Cl)C=C/C(=N\O)C(Cl)=C1 (stereo not given) | -2.3 | -10.7 | -1.9% | 4.95 | -8.9% | -7.75 |
| O=C1CSC(c2ccc(C(F)(F)F)cc2)N1c1nncs1 (stereo not given) | -1.2 | -3.5 | 29% | -1.45 | 12.6% | 24.2 |
| Cc1ccc(S(=O)(=O)OCC(F)(F)C(F)(F)C(F)(F)CO)cc1 | 19.1 | 3.3 | 22.2% | -15.6 | 3.85% | -15.5 |
| Cc1cc(NCCN(C)C)nc(Nc2ccc(Cl)cc2)n1 | 50.8 | 19.4 | 31.6% | -13.9 | 10.9% | 54.8 |
| CCCCOC(=O)COc1ccc2c(C)c(CCN(CC)CC)c(=O)oc2c1 | -13.1 | -34.1 | 1.25% | -7.55 | -21.8% | -2.5 |
| Cc1ccc(N2C3=C(CC4=C2CC(C)(C)CC4=O)C(=O)CC(C)(C)C3)cc1 | -29.6 | -25.1 | -21.1% | -15.9 | -33.8% | -24.9 |
| CCNC1(C(=O)O)CCCCC1 | 1.4 | -2.15 | -1.5% | 9.85 | 2.3% | -0.2 |
| C=C(C)CNCCN | 36.1 | 22.1 | 6.2% | -0.6 | 26.6% | 16.3 |
| Cc1cccc2nc(-c3ccccn3)n(CCc3ccccn3)c12 | -5.2 | 5.35 | 1.65% | -18.5 | -8.2% | 17.2 |
| COCC(C)OC(=O)c1ccccc1 (stereo not given) | 23.8 | -0.8 | -9.9% | -23.4 | -14.9% | 31.9 |
| CCOC(=O)C(C#N)(CCC#N)CCC#N | 26.3 | 6.8 | 9.05% | -3.45 | 9.4% | 12.6 |
| O=C1C(=O)C(c2ccccc2)S(=O)(=O)C1c1ccccc1 (stereo not given) | -5.3 | -5.05 | -6.3% | 4.3 | 7.55% | 14.6 |
| C=C1C(=O)C23C(O)CC4C(C)(C)[C@@H](OC(C)=O)CCC4(C)[C@]2(O)CCC1[C@@H]3O (stereo not given in full) | 46.8 | 48.9 | 44.9% | 40.1 | 70.5% (active) | 67 |
| CCOC(=O)/C(I)=C/c1cc(OC)c(OC)c(OC)c1 | -2.2 | 15.5 | 4.6% | 13.9 | 28.2% | 19.9 |
| CC(C)CC(NC(=O)C(O)C(N)Cc1ccccc1)C(=O)O (stereo not given) | 56.5 | 26.6 | 60.4% | 47.8 | 36% | -21.7 |
| O=C(CCCCCCC(=O)C[N+]12CCC(CC1)C(O)C2)C[N+]12CCC(CC1)C(O)C2 (stereo not given) | 39.1 | 4.2 | 21.1% | 0.5 | 3.6% | 15.6 |
| C=C(C)CNC(=S)N(N)c1ccc(OC)cc1 | 39.5 | 9.75 | 16.6% | -2.2 | 12.4% | 36.1 |
| Cc1ccc(-c2c(C#N)c(S)n(NS(=O)(=O)c3ccc(C)cc3)c(=O)c2C#N)cc1 | 46.1 | 57.3 | 59.9% | 28.6 | 39.6% | 59.9 |
| COC(=O)C(c1ccccc1)C(SCc1ccccc1)c1ccccc1 (stereo not given) | 2.85 | 1.15 | -18.9% | 0.95 | -7.15% | 4.7 |

| Compound | growth inhibition [1] [%] | growth inhibition [2] [%] | growth inhibition [3] | growth inhibition [4] [%] | growth inhibition [5] | growth inhibition [6] [%] |
| --- | --- | --- | --- | --- | --- | --- |
| NC(=O)c1csc(CCCCCCc2nc(C(N)=O)cs2)n1 | -13.8 | -15.5 | -5% | 8.75 | -21.2% | -21.1 |
| c1ccc2c(-c3c[nH]c4ccccc34)c[nH]c2c1 | 16.8 | -1.5 | -3.05% | -27.2 | -8.75% | 15.3 |
| O=C1NNC2NC(=O)C3(NN2C1=O)c1ccccc1-c1ccccc13 (stereo not given) | -18 | -21.5 | 0.45% | -5.8 | -11.7% | -15.4 |
| CC(=O)OCC1OC(n2cnc(Br)c2[N+](=O)[O-])C(OC(C)=O)C1OC(C)=O (stereo not given) | 30.6 | 3.4 | 17% | 14.5 | 0.65% | 2.75 |
| CC(=N\N)/C(C)=N/N=C(C)/C(C)=N/N=C(C)/C(C)=N/N=C(C)/C(C)=N/N | 11.7 | -7.8 | 4.9% | 13.7 | -8.35% | -14.4 |
| O=C1CCCCCCCCCCC1 | -8.1 | -62.7 | -17.6% | 15.2 | -17.1% | 3.1 |
| O=c1c2nn3c(=O)n(-c4ccccc4)c(=O)c3nn2c(=O)n1-c1ccccc1 | -33 | -10.6 | -14.8% | -5.8 | -24.7% | -3.05 |
| Cc1cc([N+](=O)[O-])ccc1NC(=O)C(Br)C(Br)C(=O)O (stereo not given) | 31.1 | 64.5 | 75.9% (active) | 15.8 | 75.8% (active) | 49.1 |
| O=c1c2cccnc2[nH]c2ccc3scnc3c12 | -8.85 | -11.3 | -3.75% | 22.2 | -20.1% | 40.7 |
| O=C(O)c1cccc(C(=O)O)[n+]1[O-] | 6.05 | -22.6 | -17.8% | 2.4 | -11.8% | -10 |
| COc1cccc(N=Cc2ccc(C=Nc3cccc(OC)c3)cc2)c1 | 5.95 | -9.1 | 11.1% | -9.35 | 27.7% | -12.4 |
| CN=S(=O)(OC/C=C/COS(=O)(=NC)c1ccc(C)cc1)c1ccc(C)cc1 (stereo not given) | -17.9 | -21.9 | -24.1% | -8.55 | -10.4% | -26.3 |
| C[C@H]1CC[C@@H](C(C)(C)O)CC2=C1CC[C@@H]2C | -0.2 | -44.4 | -13.2% | 0.15 | -10.6% | -26.4 |
| CNn1c(C)n[nH]c1=O | 4.95 | -15.8 | 10.4% | 20.6 | 3.4% | 17.1 |
| CCOc1ccccc1C(=O)OCCCc1ccccc1 | -1 | 9.15 | 7.1% | -2.25 | 25.2% | 15.4 |
| N/C(=N\OC(=O)Nc1ccc(CSc2ccc(Cl)cc2)o1)c1ccccn1 | 2.9 | -22.8 | -14.1% | 10.8 | -16.9% | -31.6 |
| COc1ccc(CN2COc3c(ccc4ccccc34)C2)cc1 | 36.1 | 22.9 | 31.1% | 17.4 | 12.6% | 30.9 |
| O=c1[nH]c2ccccc2c(=O)n1CCCN1CCN(c2cccc(Cl)c2)CC1 | 22 | 12.4 | 33.8% | -23.4 | 15.8% | 14.8 |
| Nc1nc(Cl)c(Cl)nc1C(=O)O | -4.65 | 10.4 | 2.3% | -32.6 | -4.25% | -1.15 |
| O=C1c2ccccc2C(=O)N1c1cccc([N+](=O)[O-])c1 | 0.5 | 15.9 | 16.4% | -44.6 | 26.4% | 7.05 |
